Where “and” joins values, the source holds several entries; their conditions need not be identical. Equal entries are not always repeated. Screen size: about 5,500 compounds; about 2,000 (36%) were called active. Not shown: some 18% with an inconclusive outcome. Rule as the data show it: active = normalized growth mostly below about 0.91 (no sharp cut-off); inconclusive = no clear call, values can overlap the other calls; inactive = mostly above about 0.92. This is one part of the list.
Assay: chemical genetic growth profiling, strain panel (AID 1159580);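 also: tested at 20 µM; growth read once vehicle control cultures reached saturation at 30 °C; 1 = growth at the plate median or of vehicle wells; lower values mean less growth of the strain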
Conditions: S. cerevisiae deletion strains, growth OD

Measured: normalized growth

O=C(O)c1cc(=O)c2cccc(O)c2[nH]1
inactive: locus YAL013W, strain DEP1, stronger effect = lower value 0.999 | locus YAL021C, strain ccr4, stronger effect = lower value 0.995 | locus YAL026C, strain drs2, stronger effect = lower value 1.03 | locus YAL030W, strain snc1, stronger effect = lower value 1.01 | locus YBL061C, strain skt5, stronger effect = lower value 1.02 | locus YBR009C, strain hhf1, stronger effect = lower value 1 | locus YBR021W, strain FUR4, stronger effect = lower value 1.03 | locus YBR023C, strain chs3, stronger effect = lower value 1.03 | locus YBR171W, strain sec66, stronger effect = lower value 1.03 | locus YBR229C, strain ROT2, stronger effect = lower value 0.999 | locus YBR231C, strain swc5, stronger effect = lower value 1.01 | locus YBR279W, strain paf1, stronger effect = lower value 0.984 | locus YCL011C, strain gbp2, stronger effect = lower value 1.02 | locus YCL016C, strain dcc1, stronger effect = lower value 1.05 | locus YCL029C, strain bik1, stronger effect = lower value 0.953 | locus YCL061C, strain MRC1, stronger effect = lower value 1.02 | locus YCL069W, strain vba3, stronger effect = lower value 1.01 | locus YCR088W, strain abp1, stronger effect = lower value 1.02 | locus YDL005C, strain med2, stronger effect = lower value 1.01 | locus YDL035C, strain GPR1, stronger effect = lower value 1.02 | locus YDL040C, strain nat1, stronger effect = lower value 1 | locus YDL074C, strain BRE1, stronger effect = lower value 0.995 | locus YDL101C, strain DUN1, stronger effect = lower value 0.988 | locus YDL134C, strain PPH21, stronger effect = lower value 1.01 | locus YDL185W, strain tfp1, stronger effect = lower value 0.959 | locus YDL192W, strain arf1, stronger effect = lower value 0.985 | locus YDR001C, strain nth1, stronger effect = lower value 1.01 | locus YDR069C, strain doa4, stronger effect = lower value 1.03 | locus YDR101C, strain arx1, stronger effect = lower value 0.977 | locus YDR137W, strain rgp1, stronger effect = lower value 1.01 | locus YDR150W, strain NUM1, stronger effect = lower value 0.97 | locus YDR159W, strain sac3, stronger effect = lower value 0.981 | locus YDR162C, strain NBP2, stronger effect = lower value 1 | locus YDR195W, strain ref2 1 | locus YDR297W, strain sur2, stronger effect = lower value 1.01 | locus YDR318W, strain mcm21, stronger effect = lower value 0.981 | locus YDR334W, strain swr1, stronger effect = lower value 1.02 | locus YDR335W, strain msn5, stronger effect = lower value 1.04 | locus YDR388W, stronger effect = lower value 0.995 | locus YDR392W, strain spt3, stronger effect = lower value 1.08 | locus YDR502C, strain sam2, stronger effect = lower value 0.985 | locus YEL003W, strain gim4, stronger effect = lower value 1.01 | locus YEL037C, strain rad23, stronger effect = lower value 1.01 | locus YEL061C, strain CIN8 (second series), stronger effect = lower value 1.02 | locus YEL061C, strain CIN8, stronger effect = lower value 0.993 | locus YER015W, strain faa2, stronger effect = lower value 1.02 | locus YER016W, strain bim1, stronger effect = lower value 1.04 | locus YER110C, stronger effect = lower value 0.974 | locus YER111C, strain swi4, stronger effect = lower value 1.01 | locus YER155C, strain BEM2 (second series), stronger effect = lower value 1.03 | locus YER155C, strain BEM2, stronger effect = lower value 0.998 | locus YER167W, strain BCK2, stronger effect = lower value 0.994 | locus YFR010W, strain ubp6, stronger effect = lower value 1.01 | locus YGL078C, strain dbp3, stronger effect = lower value 0.987 | locus YGL086W, strain mad1, stronger effect = lower value 0.993 | locus YGL167C, strain pmr1, stronger effect = lower value 1.01 | locus YGL173C, strain kem1, stronger effect = lower value 1.01 | locus YGL227W, strain vid30, stronger effect = lower value 1.01 | locus YGL240W, strain doc1, stronger effect = lower value 0.999 | locus YGL248W, strain PDE1, stronger effect = lower value 0.991 | locus YGL253W, strain hxk2, stronger effect = lower value 1.03 | locus YGR078C, strain PAC10, stronger effect = lower value 0.98 | locus YGR135W, strain pre9, stronger effect = lower value 0.986 | locus YGR229C, strain SMI1, stronger effect = lower value 1.02 | locus YGR252W, strain gcn5, stronger effect = lower value 1.15 | locus YHR013C, strain ard1, stronger effect = lower value 1.01 | locus YHR027C, strain rpn1, stronger effect = lower value 1.03 | locus YHR030C, strain SLT2, stronger effect = lower value 0.985 and 0.961 | locus YHR079C, strain IRE1 (second series), stronger effect = lower value 0.985 | locus YHR079C, strain IRE1, stronger effect = lower value 0.962 | locus YHR094C, strain hxt1, stronger effect = lower value 0.964 | locus YHR129C, strain ARP1, stronger effect = lower value 0.987 | locus YHR142W, strain chs7, stronger effect = lower value 1.03 | locus YHR200W, strain rpn10, stronger effect = lower value 0.984 | locus YIL066C, strain RNR3, stronger effect = lower value 0.994 | locus YIL073C, strain SPO22, stronger effect = lower value 0.949 | locus YIL125W, strain kgd1, stronger effect = lower value 0.975 | locus YIR030C, strain dcg1, stronger effect = lower value 0.99 | locus YJL092W, strain hpr5, stronger effect = lower value 1.02 | locus YJL095W, strain BCK1 (second series), stronger effect = lower value 1.03 | locus YJL095W, strain BCK1, stronger effect = lower value 0.982 and 0.975 | locus YJL115W, strain asf1, stronger effect = lower value 1.01 | locus YJL129C, strain trk1, stronger effect = lower value 1.03 | locus YJL134W, strain LCB3, stronger effect = lower value 0.992 | locus YJL154C, strain vps35, stronger effect = lower value 1.01 | locus YJL164C, strain tpk1, stronger effect = lower value 1.01 | locus YJL166W, strain qcr8, stronger effect = lower value 0.996 | locus YJL168C, strain set2, stronger effect = lower value 0.981 | locus YJL187C, strain SWE1 (second series), stronger effect = lower value 0.95 | locus YJL187C, strain SWE1, stronger effect = lower value 1.03 | locus YJR043C, strain POL32, stronger effect = lower value 0.987 | locus YJR066W, strain TOR1, stronger effect = lower value 0.928
